# Measurements: PubChem BioAssay (Tox21)
# Inconclusive results are not listed. Unmarked numbers belong to inactive results. Activity calls are given as the source filed them. Calls follow the shape of the full dose curve.
# Experiment: qHTS assay to identify small molecule agonists or antagonists of the thyroid stimulating hormone receptor (TSHR) signaling pathway - wild type cell line counter screen (AID 1259384)
# Conditions: HEK293 wild type, cAMP HTRF counter-screen, hits give high values; series mostly up to 92.4 µM
# Method in brief: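 Counter screen in untransfected Hek293: compounds (15-point titration, triplicate) plus phosphodiesterase inhibitor Ro20-1724 added after 18 h plating; 30 min RT. Intracellular cAMP via competitive d2/cryptate immunoassay, 1 h incubation.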
# % is scaled to controls: 0 for no effect and ±100 for the full control effect.
Compound,outcome,cAMP activity change
COc1ccc(CCN(C)CCCC(C#N)(c2cc(OC)c(OC)c(OC)c2)C(C)C)cc1OC (centres undefined),inactive,
CC1(C)C(O)C(C)(C)C1O (centres undefined),inactive,
CC(=O)N(CC(O)CO)c1c(I)c(C(=O)NCCO)c(I)c(C(=O)NCC(O)CO)c1I (centres undefined),inactive,
C1OCOCO1,inactive,
NS(=O)(=O)c1ccccc1Cl,inactive,
O=S(O)CO,inactive,
Cc1ccc(=O)n(-c2ccccc2)c1,inactive,
CO[C@]12C[C@@H](COC(=O)c3cncc(Br)c3)CN(C)[C@@H]1Cc1cn(C)c3cccc2c13,inactive,
Cc1cccn2c(=O)c(-c3nnn[nH]3)cnc12,,-0.907% [at 18.9 µM]
Nc1c2c(nc3ccccc13)CCCC2O (centres undefined),inactive,
CCn1ccnc1CC1COc2ccccc2O1 (centres undefined),inactive,
CN1N=C(C(N)=O)CCC1=O,inactive,
CC(C)NC(=O)NC(C)C,inactive,
OC[C@]1(O)OC[C@@H](O)[C@H](O)[C@@H]1O,inactive,
O=C(O)c1ccccc1OP(=O)(O)O,inactive,
Cc1cc(O)cc2c1O[C@](C)(CCC[C@H](C)CCC[C@H](C)CCCC(C)C)CC2,inactive,
O=C(CCCN1CCC(O)(c2cccc(C(F)(F)F)c2)CC1)c1ccc(F)cc1,inactive,
OCCOc1ccc(OCCO)cc1,inactive,
Cc1[nH]c(=O)c(C#N)cc1-c1ccc2nccn2c1,inactive,
Cn1cc(S(C)=O)c(=O)c2ccc(F)cc21 (centres undefined),inactive,
C=C(C)C(=O)OCCCCCCCC(C)C,inactive,
C=C[Si](OC(=C)C)(OC(=C)C)OC(=C)C,inactive,
CCO[Si](CCC1CCC2OC2C1)(OCC)OCC (centres undefined),inactive,
Cc1cccc(C)c1NC(=O)C(C)N (centres undefined),inactive,
